The text below walks through data of PubChem BioAssay (Tox21).

The nature of test [1]: cAMP Responsive Elements (CRE) small molecule antagonists, cell-based qHTS assay: qHTS cell viability counter screen (AID 2060913). Note: nearly all actives have a fitted effect of over 40% in size. In outline:
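CRE-bla HEK293T cells were seeded in assay medium with 10% dialyzed FBS, incubated 18 hrs at 37 C, then exposed to compounds plus 0.25 uM final NKH477 for 3 hrs. Viability was read by CellTiter-Glo luminescence after 30 min, in the same wells.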

Test [2] is described as follows: cAMP Responsive Elements (CRE) small molecule agonists, cell-based qHTS assay: qHTS cell viability counter screen (AID 2060914).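 Note: viability read after 3 h of compound exposure; nearly all actives have a fitted effect of over 50% in size.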 In outline:
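Cells are seeded and incubated 18 h, treated with compounds in DMSO for 3 h, read for the bla reporter, then given CellTiter-Glo; luminescence is measured after 30 min at room temperature.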

Results filed as inconclusive are left out. Values without a mark were called inactive. Activity calls are given as the source filed them. Calls come from the whole dose curve; as a rule, active = well fitted cell-killing curve with a large enough effect in the repeat runs; inconclusive = weak or mixed curves, or effect the other way; inactive = flat fitted curve, though single readings scatter.
% is set by controls: 0 for no effect and ±100 for the full control effect.

On to `CCCc1ccc(O)cc1`, for which the Potency result in test [1] and in test [2] was “inactive” in each case.

For the compound `CO[Si](C)(C)OC`, the Potency result in test [1] and in test [2] was “inactive” in each case.

For the compound `O=C1C(c2[nH]c3ccccc3c2O)=Nc2ccccc21`, the Potency entry in test [1] and in test [2] was “inactive” in each case.

As to `C=CC(C)(CCC=C(C)C)OC=O` (configuration not stated), the Potency entry in test [1] and in test [2] was “inactive” throughout.

Take `Nc1nc2ccccc2[nH]1`: the Potency result in test [1] and in test [2] was “inactive” throughout.

`NC(=O)c1ncn([C@@H]2O[C@H](CO)[C@@H](O)[C@H]2O)c1N`: the Potency entry in test [1] and in test [2] was “inactive” each time.

Turning to `C[C@@H]1CC[C@@]2(OC1)O[C@H]1C[C@H]3[C@@H]4CC[C@H]5C[C@@H](O)CC[C@]5(C)[C@H]4CC(=O)[C@]3(C)[C@H]1[C@@H]2C`, the viability change, negative = cytotoxic in test [1] is 0.912% [at 8.39 µM]. Besides, the activity change, negative = cytotoxicity in test [2] is -1.47% [at 8.39 µM].

With `COc1ccccc1OC(=O)Oc1ccccc1OC`, the Potency result in test [1] and in test [2] was “inactive” throughout.

`O=C(O)CN(CCN(CC(=O)O)CC(=O)O)CC(=O)O`: the viability change, negative = cytotoxic in test [1] is 3.3% [at 3.27 µM]. The activity change, negative = cytotoxicity in test [2] was -20.1% [at 3.27 µM].

With `CCC(C)SSC(C)CC` (configuration not stated), the Potency entry in test [1] and in test [2] was “inactive” throughout.

With `O=CNNC=O`, the Potency entry in test [1] and in test [2] was “inactive” in each case.

For the compound `CC(=O)OC[C@H]1O[C@@H](OC(C)=O)[C@H](OC(C)=O)[C@@H]1OC(C)=O`, the Potency entry in test [1] and in test [2] was “inactive” each time.

For the compound `O=C1OC(=O)C2CC=CCC12` (configuration not stated), the Potency result in test [1] and in test [2] was “inactive” in each case.

Consider `CCCCCCC(O)CCCCCCCCCCC(=O)OC` (configuration not stated), for which the Potency result in test [1] and in test [2] was “inactive” in each case.

Take `Cn1c(=O)c2c(ncn2C)n(C)c1=O`: the Potency result in test [1] and in test [2] was “inactive” each time.

For `CC(O)C(C)O` (configuration not stated), the Potency entry in test [1] and in test [2] was “inactive” throughout.

Regarding `CC(COc1ccccc1)N(CCCl)Cc1ccccc1` (configuration not stated), the Potency result in test [1] and in test [2] was “inactive” in each case.

`CC(=O)C(=O)CC(C)C`: the Potency entry in test [1] and in test [2] was “inactive” in each case.

Consider `CNC[C@H](O)c1cccc(O)c1`, for which the Potency entry in test [1] and in test [2] was “inactive” throughout.

As for `NC1CCN(c2nc3c(cc2F)c(=O)c(C(=O)O)cn3-c2ccc(F)cc2F)C1` (configuration not stated), the Potency entry in test [1] and in test [2] was “inactive” throughout.

As for `CCCCCCCCOCCC#N`, the Potency entry in test [1] and in test [2] was “inactive” in each case.

As for `CCCCCCCCCCCCCCCCCCOCCO`, the viability change, negative = cytotoxic in test [1] is -9.04% [at 18.9 µM]. In addition, in test [2], the activity change, negative = cytotoxicity was -6.34% [at 18.9 µM].

In the case of `CCCCCCCCSCCO`, the Potency entry in test [1] and in test [2] was “inactive” in each case.

Turning to `c1ccc2scnc2c1`, the Potency result in test [1] and in test [2] was “inactive” each time.

Regarding `NC(=O)c1ccc([N+](=O)[O-])cc1`, the Potency entry in test [1] and in test [2] was “inactive” each time.

As for `CN(C)Cc1ccccc1O`, the Potency entry in test [1] and in test [2] was “inactive” each time.

Consider `CC1CCCO1` (configuration not stated), for which the Potency entry in test [1] and in test [2] was “inactive” throughout.

For `Oc1cc(O)c(Cl)cc1Cl`, the Potency entry in test [1] and in test [2] was “inactive” in each case.

Take `CCCCCCCCCCOCC(O)CN` (configuration not stated): the Potency result in test [1] and in test [2] was “inactive” each time.

Regarding `CCCC(=O)OCC(COC(=O)CCC)OC(=O)CCC`, the Potency result in test [1] and in test [2] was “inactive” each time.

For `CCCCOC(O)CC` (configuration not stated), the Potency result in test [1] and in test [2] was “inactive” each time.

Consider `Cc1c(C(=O)NN2CCCCC2)nn(-c2ccc(Cl)cc2Cl)c1-c1ccc(Cl)cc1`, for which the Potency entry in test [1] and in test [2] was “inactive” throughout.

As to `Cc1ccc(N)c(S(=O)(=O)O)c1`, the Potency entry in test [1] and in test [2] was “inactive” in each case.

For the compound `C=CC(OCC)OCC`, the Potency result in test [1] and in test [2] was “inactive” throughout.

With `CN[C@H]1CC[C@@H](c2ccc(Cl)c(Cl)c2)c2ccc(S(N)(=O)=O)cc21`, the Potency result in test [1] and in test [2] was “inactive” in each case.

Turning to `O=c1[nH][nH]c2ccccc12`, the Potency result in test [1] and in test [2] was “inactive” throughout.

With `O=C(O)CCCCCCCCCCCC(=O)O`, the Potency result in test [1] and in test [2] was “inactive” in each case.

Regarding `CC1=C(C=O)C(C)(C)CC=C1`, the Potency entry in test [1] and in test [2] was “inactive” throughout.

On to `CC#C[C@]1(O)CC[C@H]2[C@@H]3CCC4=CC(=O)CCC4=C3[C@@H](c3ccc(N(C)C)cc3)C[C@@]21C`, for which the Potency entry in test [1] and in test [2] was “inactive” in each case.

Take `O=S(=O)(O)CCN1CCN(CCO)CC1`: the Potency result in test [1] and in test [2] was “inactive” in each case.

For `CN1N=C(C(N)=O)CCC1=O`, the Potency result in test [1] and in test [2] was “inactive” in each case.

In the case of `CCN(CC)c1ccc(C(=O)c2ccccc2C(=O)O)c(O)c1`, the Potency entry in test [1] and in test [2] was “inactive” throughout.

For `Cc1cc(O)c(Cl)cc1C`, the Potency result in test [1] and in test [2] was “inactive” throughout.

Regarding `CC1COc2ccccc2N1` (configuration not stated), the Potency entry in test [1] and in test [2] was “inactive” each time.

Consider `C1CSCCS1`, for which the Potency result in test [1] and in test [2] was “inactive” each time.

`CCOC(=O)COC(=O)c1cc(Oc2ccc(C(F)(F)F)cc2Cl)ccc1[N+](=O)[O-]`: the Potency entry in test [1] and in test [2] was “inactive” in each case.

As to `CC(C)=CCCC(C)CC(=O)O` (configuration not stated), the Potency result in test [1] and in test [2] was “inactive” throughout.

On to `Nc1ccc(S(=O)(=O)Nc2nccs2)cc1`, for which the Potency result in test [1] and in test [2] was “inactive” each time.

On to `CC(C)(O)C(=O)c1ccccc1`, for which the Potency result in test [1] and in test [2] was “inactive” each time.

Take `CC1OC(=O)C(C)OC1=O` (configuration not stated): the Potency entry in test [1] and in test [2] was “inactive” each time.

As to `NCCNc1cccc2ccccc12`, the Potency entry in test [1] and in test [2] was “inactive” each time.

As for `CC(C)(C)c1cccc(O)c1`, the Potency result in test [1] and in test [2] was “inactive” each time.

With `CC(=O)C(C)O` (configuration not stated), the Potency entry in test [1] and in test [2] was “inactive” in each case.

In the case of `CC(=O)Oc1cccc(C)c1`, the Potency result in test [1] and in test [2] was “inactive” each time.

With `CN1[C@@H]2CC[C@H]1CC(OC(=O)C(O)c1ccccc1)C2` (some centres not stated), the Potency result in test [1] and in test [2] was “inactive” throughout.

Turning to `Nc1cc(=O)[nH]c(N)n1`, the Potency entry in test [1] and in test [2] was “inactive” throughout.
